Molecules are shown by their SMILES. Potency and affinity values are given separately. Active and inactive are the calls of the source.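 Rule for the calls: active = signal falls with a fitted half-maximal dose at most twice the top dose, in every run; inconclusive = steady partial drop, poor fit, or runs disagree; inactive = flat, rising or too weak in every run.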

This assay is described as follows: EF1alpha-driven Renilla reporter with control 3'UTR suppression – Clone20-Shn3RL cells, dual-Glo, cherry-pick, set 2, counter-screen for Shn3 3'UTR targeting project, dose response (AID 720724). As to conditions: renilla luciferase luminescence, 24 h; series mostly up to 35 µM. Background: The purpose of a counterscreen is to sort out artefacts and off-target activity.
`OCCCNc1nccc(-c2cc(Nc3cccc(Cl)c3)ncn2)n1`: the outcome was inactive. With `Cc1ccc2c(c1)nnn2C1CCN(S(=O)(=O)c2ccc(C(=O)N3C(C)CCCC3C)cc2)CC1` (stereo not drawn) the entry was “inactive”; with `Cc1ccc(-c2nc3ncccc3o2)cc1NC(=O)c1sc2ccccc2c1Cl`, “inactive”. For `CCCn1c(C)cc(C(=O)CN2C(=O)c3ccccc3S2(=O)=O)c1C`, the outcome was inactive. In the case of `COc1ccc(CNC(=O)C(c2ccc(C)cc2)N(Cc2cccs2)C(=O)c2ccc3c(c2)OCCO3)cc1` (stereo not drawn), the outcome was inactive. Next, `O=C(O)c1cccc(COc2ccccc2Cl)c1`: “inactive”; `COc1ccccc1N1CCN(c2ncc(C(=O)N3CCN(c4cccc(Cl)c4)CC3)c3ccccc23)CC1`: “inactive”.

Turning to `Fc1ccc(-n2nnnc2-c2cnc(-c3cccs3)nc2C(F)(F)F)cc1`, the result was inactive. Next, `Cc1c(C)c2ccc(OCC(=O)Nc3ccccn3)c(C)c2oc1=O`: “inactive”. Next, `COc1ccc(C(=O)Nc2nc3ccccc3s2)c(OC)c1`: “inactive”; `c1ccc(-c2noc(-c3ccc4ccccc4c3)n2)nc1`: “inactive”. With `COc1ccc(CNC(=O)C(C)n2ccc3cc(S(=O)(=O)N4CCCCCC4)ccc32)cc1` (stereo not drawn) the entry was “inactive”; with `CCc1ccccc1NC(=O)COC(=O)c1c(C)nsc1NC`, “inactive”; with `Cc1ccc(C(=O)Nc2cnc3ccccc3c2)cc1`, “inactive”.

Regarding `Cn1nc(CC(=O)Nc2ccc3c(c2)OCCO3)c2ccccc2c1=O`, the compound was called inactive. With `COc1ccc(OCc2cccc(C(=O)O)c2)cc1` the entry was “inactive”.

In the case of `Cc1cccc(NS(=O)(=O)c2ccc(C3CCCCC3)cc2)c1`, the result was inactive. Consider `CCCCN1CC(COCc2ccccc2)Oc2cccc(Oc3ccc(C(C)C)cc3)c2S1(=O)=O` (stereo not drawn), for which the result was inactive.

(Values after PubChem BioAssay AID720724 (Broad Institute, 2013).)
